Morphology score and SARS-CoV-2 infection rate data for 61 compounds are collected here from the supplement of paper PMC13380429.

Assay [1] relates to Vero E6 infected with SARS-CoV-2. The assay can be described thus: morphology score (similarity to uninfected cells); higher = more like uninfected cells. As to conditions: 24 h.
Assay [2] has the same test system. The experiment in a line: SARS-CoV-2 infection rate relative to infected DMSO; higher = more infection, active = 60 or less. As to conditions: 24 h.

In turn, `CN1[C@@H]2CC[C@H]1C[C@@H](OC(=O)C(CO)c1ccccc1)C2` (some centres not stated) (10 µM) came in with a morphology score in assay [1] of -0.21. Further, the SARS-CoV-2 infection rate in assay [2] is 106% (inactive).
On the same counts, the results for `Nc1cc(F)ccc1NC(=O)/C=C/c1cnn(C/C=C/c2ccccc2)c1` (0.833333 µM) are -0.0979 and 109% (inactive).
Take `Fc1ccc(-c2c3cccc(C(F)(F)F)c3nn2Cc2ccc(F)cc2Cl)cc1` (10 µM): the morphology score in assay [1] turned out to be 0.289. For the same compound, in assay [2], the SARS-CoV-2 infection rate is 95.5% (inactive).
On the same counts, the results for `CNCc1ccc(-c2[nH]c3cc(F)cc4c3c2CCNC4=O)cc1` [rucaparib] (10 µM) are 0.234 and 83% (inactive).
On the same counts, the results for `CN1CCN(CC/C=C2/c3ccccc3Sc3ccc(S(=O)(=O)N(C)C)cc32)CC1` [thiothixene] (10 µM) are 0.381 and 80.5% (inactive).
The matching figures for `O=C(c1cccc(Br)c1)N1CCC(N2CCCC2)CC1` (10 µM): -0.00696 and 106% (inactive).
In turn, `CCOc1ccc(Cc2cc([C@]34OC[C@](CO)(O3)[C@@H](O)[C@H](O)[C@H]4O)ccc2Cl)cc1` [ertugliflozin] (10 µM) returned a morphology score in assay [1] of -0.0565. Also, the SARS-CoV-2 infection rate in assay [2] was 107% (inactive).
In assay [1], `CC(=O)Nc1cccc(O)c1` [metacetamol] (10 µM) displayed a morphology score of 0.0448. Moreover, the SARS-CoV-2 infection rate in assay [2] was 97% (inactive).
The matching figures for `CC(C)Oc1cccc(-n2c(CCc3c[nH]c4ccc(Br)cc34)nc3ccccc3c2=O)c1` (10 µM): 0.149 and 93% (inactive).
The matching figures for `CCCCC[C@H](O)/C=C/[C@H]1[C@H](O)CC(=O)[C@@H]1C/C=C\CCCC(=O)O` [dinoprostone] (10 µM): 0.144 and 95.5% (inactive).
`CC(=O)NC[C@H]1CN(c2ccc(N3CCOCC3)c(F)c2)C(=O)O1` [linezolid] (10 µM): in assay [1], the morphology score amounted to 0.0235. Also, in assay [2], the SARS-CoV-2 infection rate is 112% (inactive).
On the same counts, the results for `COc1ccc(C(=O)/C(Cc2cc(OC)c(OC)c(OC)c2)=C(\C(=O)O)c2ccc3c(c2)OCO3)cc1` (10 µM) are 0.489 and 69% (inactive).
On the same counts, the results for `Nc1nc(OCc2ccccc2)c2nc[nH]c2n1` [O6-benzylguanine] (10 µM) are 0.112 and 108% (inactive).
The matching figures for `N=C(N)NCCC[C@H](NC(=O)[C@@H]1CCCN1C(=O)[C@@H]1CSSC[C@H](N)C(=O)N[C@@H](Cc2ccc(O)cc2)C(=O)N[C@@H](Cc2ccccc2)C(=O)N[C@@H](CCC(N)=O)C(=O)N[C@@H](CC(N)=O)C(=O)N1)C(=O)NCC(N)=O` [vasopressin] (10 µM): 0.0923 and 95.5% (inactive).
`CON(C)C(=O)N1N=C(c2cc(F)ccc2F)S[C@@]1(CCCN)c1ccccc1` [filanesib] (0.833333 µM) came in with a morphology score in assay [1] of -0.306. Further, the SARS-CoV-2 infection rate in assay [2] is 99% (inactive).
On the same counts, the results for `Cc1cccc(C)c1OCC(C)N` (configuration not stated) [mexiletine] (10 µM) are -0.0725 and 112% (inactive).
The matching figures for `CCCCCOC(=O)Nc1nc(=O)n([C@@H]2O[C@H](C)[C@@H](O)[C@H]2O)cc1F` [capecitabine] (10 µM): -0.208 and 114% (inactive).
On the same counts, the results for `Clc1cccc(N2CCNCC2)c1` (10 µM) are 0.0057 and 114% (inactive).
Turning to `OCCN1CCN(CC/C=C2/c3ccccc3Sc3ccc(C(F)(F)F)cc32)CC1` [flupentixol] (10 µM), in assay [1], the morphology score came out at 0.506. Also, the SARS-CoV-2 infection rate in assay [2] was 79% (inactive).
As for `Cc1cc(NC(=O)Nc2ccc(F)c(F)c2)n(-c2ccccc2)n1` (10 µM), the morphology score in assay [1] was 0.105. Further, in assay [2], the SARS-CoV-2 infection rate was 102% (inactive).
The matching figures for `C/C=C/C=C/C(=O)O` [sorbic-acid] (10 µM): -0.0925 and 101% (inactive).
The matching figures for `CCCOC(C(=O)OC1CCN(C)CC1)(c1ccccc1)c1ccccc1` [propiverine] (10 µM): 0.677 and 41% (active).
On the same counts, the results for `CCc1cc2c(s1)-n1c(C)nnc1CN=C2c1ccccc1Cl` [etizolam] (10 µM) are -0.0349 and 103% (inactive).
The compound `O=C1NC(=O)c2c1c1c3ccccc3n3c1c1c2c2ccccc2n1C1CCC3O1` (10 µM) gave a morphology score in assay [1] of -0.0614. The SARS-CoV-2 infection rate in assay [2] was 108% (inactive).
In assay [1], `COc1ccc2nc3c(c(N)c2c1)CCCC3` [7-methoxytacrine] (10 µM) returned a morphology score of 0.597. In addition, the SARS-CoV-2 infection rate in assay [2] was 64.5% (inactive).
On the same counts, the results for `C[C@](O)(COc1ccc(C#N)cc1)C(=O)Nc1ccc(C#N)c(C(F)(F)F)c1` [ostarine] (10 µM) are 0.0725 and 112% (inactive).
The matching figures for `O=C(Nc1ccccc1)c1ccccc1O` [salicylanilide] (10 µM): -0.148 and 110% (inactive).
On the same counts, the results for `O=C(O)C1=CCNCC1` [isoguvacine] (10 µM) are 0.0662 and 99.5% (inactive).
For `CC[C@@H](C)CNCC(=O)N1CCc2sccc2[C@@H]1COc1cccc(C)c1` (10 µM), in assay [1], the morphology score was 0.447. In assay [2], the SARS-CoV-2 infection rate is 58.5% (active).
The matching figures for `CC(=O)N(c1onc(C)c1C)S(=O)(=O)c1ccc(N)cc1` [sulfisoxazole-acetyl] (10 µM): 0.179 and 91% (inactive).
On the same counts, the results for `CCN1C[C@]2(COC(=O)c3ccccc3N3C(=O)C[C@H](C)C3=O)CC[C@H](OC)[C@@]34[C@@H]5C[C@H]6[C@H](OC)[C@@H]5[C@](O)(C[C@@H]6OC)[C@](O)([C@@H](OC)[C@H]23)[C@@H]14` [methyllycaconitine] (10 µM) are 0.00671 and 110% (inactive).
`NC(=O)c1ccc(N(C(N)=O)c2c(F)cccc2F)nc1-c1ccc(F)cc1F` (10 µM) displayed a morphology score in assay [1] of -0.134. In assay [2], the SARS-CoV-2 infection rate is 111% (inactive).
On the same counts, the results for `CCCCCCNC(=O)n1cc(F)c(=O)[nH]c1=O` [carmofur] (0.833333 µM) are 0.222 and 96% (inactive).
The matching figures for `CCCCCCCC/C=C/CCCCCCCC(=O)OC[C@H]1O[C@@H](n2ccc(N)nc2=O)C(F)(F)[C@@H]1O` [gemcitabine-elaidate] (0.833333 µM): 0.0895 and 112% (inactive).
Regarding `Clc1ccccc1CNC[C@H]1CC[C@H](CNCc2ccccc2Cl)CC1` (10 µM), the morphology score in assay [1] stood at 0.523. Besides, the SARS-CoV-2 infection rate in assay [2] is 49% (active).
Turning to `CNC(=O)[C@@H](NC(=O)[C@H](CC(C)C)[C@H](O)C(=O)NO)C(C)(C)C` [marimastat] (10 µM), in assay [1], the morphology score was -0.0923. In addition, the SARS-CoV-2 infection rate in assay [2] was 118% (inactive).
As for `C[C@H](/C=C/[C@H](C)C(C)(C)O)[C@H]1CC[C@H]2/C(=C/C=C3C[C@@H](O)C[C@H](O)C3)CCC[C@]12C` [paricalcitol] (10 µM), in assay [1], the morphology score turned out to be 0.0995. The SARS-CoV-2 infection rate in assay [2] was 104% (inactive).
On the same counts, the results for `COc1ccc(Nc2ccn(-c3ccccc3)n2)cc1` (10 µM) are 0.166 and 87.5% (inactive).
The matching figures for `CC(C)c1c(NC(=O)Nc2ccc(Cl)cc2)c(=O)n(-c2ccccc2)n1C` (10 µM): 0.0113 and 112% (inactive).
In the case of `NC(=O)CN1CCCC1=O` [piracetam] (10 µM), the morphology score in assay [1] is -0.0282. The SARS-CoV-2 infection rate in assay [2] was 96.5% (inactive).
On the same counts, the results for `CO[C@H]1C[C@@H]2CC[C@@H](C)[C@@](O)(O2)C(=O)C(=O)N2CCCC[C@H]2C(=O)O[C@H]([C@H](C)C[C@@H]2CC[C@H](n3cnnn3)[C@H](OC)C2)CC(=O)[C@H](C)/C=C(\C)[C@@H](O)[C@@H](OC)C(=O)[C@H](C)C[C@H](C)/C=C/C=C/C=C/1C` [zotarolimus] (0.833333 µM) are -0.292 and 119% (inactive).
The matching figures for `CC1(C)CCC(C)(C)c2cc(C3(c4ccc5cc(C(=O)O)ccc5c4)SCCS3)ccc21` (10 µM): 0.132 and 98% (inactive).
On the same counts, the results for `c1ccc2c(-c3cnn4cc(-c5ccc(N6CCNCC6)cc5)cnc34)ccnc2c1` (10 µM) are -0.0877 and 108% (inactive).
In assay [1], `CNc1ncc2cc(-c3cc(NC(=O)NCCC(C)(C)C)c(F)cc3C)c(C)nc2n1` (10 µM) returned a morphology score of 0.18. The SARS-CoV-2 infection rate in assay [2] was 106% (inactive).
On the same counts, the results for `CC1(C)OC(=O)NC1=O` [dimethadione] (10 µM) are -0.0571 and 102% (inactive).
On the same counts, the results for `O=C1Cc2cc(CCN3CCN(c4nsc5ccccc45)CC3)c(Cl)cc2N1` [ziprasidone] (10 µM) are 0.328 and 100% (inactive).
`Cn1cc(-c2ccc(S(=O)(=O)n3ccc(/C=C/C(=O)Nc4ccccc4N)c3)cc2)cn1` (10 µM) had a morphology score in assay [1] of -0.0742. In addition, the SARS-CoV-2 infection rate in assay [2] was 105% (inactive).
For the compound `C=C1C(=O)O[C@@H]2C[C@@]3(C)CCC[C@H](C)C3=C[C@H]12` [alantolactone] (10 µM), the morphology score in assay [1] is 0.304. In addition, the SARS-CoV-2 infection rate in assay [2] is 32% (active).
On the same counts, the results for `O=c1oc2cc(O)ccc2s1` [tioxolone] (10 µM) are 0.0494 and 104% (inactive).
On the same counts, the results for `Cc1c(C2CCN(CCc3ccccc3)CC2)noc1-c1ccc(Cl)cc1` (10 µM) are 0.195 and 84% (inactive).
The compound `CCCCCCCCc1ccc(-c2ccc(C(=O)O)cc2)cc1` (10 µM) displayed a morphology score in assay [1] of -0.0106. Besides, in assay [2], the SARS-CoV-2 infection rate is 96% (inactive).
The matching figures for `CC(C)NC[C@@H](O)c1ccc(O)c(O)c1` (racemic) [isoprenaline] (0.833333 µM): 0.241 and 100% (inactive).
With `Cc1ccc2c(c1)[C@]13CCCC[C@@H]1[C@H](C2)N(C)CC3` [dimemorfan] (10 µM), in assay [1], the morphology score stood at 0.368. For the same compound, the SARS-CoV-2 infection rate in assay [2] is 92.5% (inactive).
The matching figures for `NC(CO)(CO)CO` [trometamol] (10 µM): -0.0719 and 106% (inactive).
In assay [1], `CN1[C@@H]2CC[C@H]1C[C@@H](OC(=O)c1cc(Cl)cc(Cl)c1)C2` [bemesetron] (10 µM) gave a morphology score of 0.216. In addition, the SARS-CoV-2 infection rate in assay [2] is 89.5% (inactive).
The matching figures for `O=C(NCc1ccc2c(c1)OCO2)c1c(Cl)cccc1Cl` [alda-1] (10 µM): 0.107 and 104% (inactive).
On the same counts, the results for `NS(=O)(=O)Nc1ncnc(OCCOc2ncc(Br)cn2)c1-c1ccc(Br)cc1` (10 µM) are 0.0685 and 120% (inactive).
On the same counts, the results for `C[C@H](c1ccc2ccc(OC3CCC(C(F)(F)F)CC3)c(C(F)(F)F)c2c1)N1C2CCC1CC(C(=O)O)C2` (some centres not stated) [autotaxin-modulator-1] (10 µM) are 0.317 and 91% (inactive).
Turning to `O=c1c(O)c(-c2ccc(O)c(O)c2)oc2cc(O)ccc12` [fisetin] (10 µM), the morphology score in assay [1] was found to be 0.115. Besides, in assay [2], the SARS-CoV-2 infection rate is 111% (inactive).
The matching figures for `CNC(=O)c1cnn(-c2nc(N)c3ncn([C@@H]4O[C@H](CO)[C@@H](O)[C@H]4O)c3n2)c1` [regadenoson] (10 µM): -0.0309 and 111% (inactive).
`Nc1ncnc2c1ncn2[C@@H]1O[C@H](C[C@@H](N)CC[C@H](N)C(=O)O)[C@@H](O)[C@H]1O` [sinefungin] (10 µM): the morphology score in assay [1] was determined as 0.0839. Moreover, the SARS-CoV-2 infection rate in assay [2] is 109% (inactive).
